Assay outcomes (PubChem)
Hits are enriched below; roughly 6.9% of the tested compounds scored in any of these assays.
NR3A LBD binder: modulators (binders) of human NR3A ligand-binding domain; NR3A LBD differential scanning fluorimetry, Tm shift; 0% = protein alone, 100% = glycine-bound protein; Tm shift relative to glycine control, % at 25 µM; 340,000 tested, 2.5% active; AID 1259313;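 active = melting temperature shift of at least 10% of the positive control shift, at one fixed dose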
MPTP inh: inhibitors of mitochondrial permeability transition pore; inhibition, % at 10 µM; isolated mouse mitochondria, Ca2+ swelling absorbance, 30 min; 360,000 tested, 1.4% active; AID 602449;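 active = inhibition of 50% or more, scaled per plate between neutral and stimulator controls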;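 note: 0% = DMSO wells given calcium and 100% = 1 mM EGTA wells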
Mdm2 MdmX PPI: disrupts the human Mdm2-MdmX interaction; SaOS-2 split-luciferase Mdm2/MdmX complementation, luminescence; inhibition, % at 8 µM; 330,000 tested, 3% active; AID 485346;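 active = inhibition of at least 50% at 8 µM in the primary screen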
CSC inhib: cancer stem cell inhibition; cancer stem cell-like cells viability, luminescence; inhibition, % at 7.5 µM; 300,000 tested, 1.1% active; in the data active = inhibition above about 75%; tested in HMLE shEcad cells
Beta apoptosis: beta cell apoptosis inhibition; 300,000 tested, 0.8% active; protection from apoptosis, % (concentration not given with the values); INS-1E cytokine-induced death, ATP luminescence, 48 h; percent of positive-control rescue, neutral wells zero; AID 435005;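 active = Every replicate reaches about 75%, or at least half do and their mean reaches it too, limit read from the data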;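 note: 0% = cytokine-treated negative control wells and 100% = positive control rescue; higher means more ATP so stronger rescue from cytokine killing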
SKKanGAS inh: blocks kanamycin growth of S. pyogenes SKKanGAS strain; inhibition, % at 7.5 µM; AID 1662; BacTiter-Glo, 6 h; 300,000 tested, 1.3% active;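 active = mean replicate score, as percent of positive control median, at least 50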;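 note: strain carries kanamycin resistance gene driven by streptokinase promoter and grows in 40 µg/ml kanamycin; loss of luminescence reflects streptokinase promoter inhibition or plain growth inhibition; 0% = median of DMSO wells and 100% = positive control at its reference dose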
Starred values were filed as active, the others as inactive; x = no result given.

SMILES	NR3A LBD binder	MPTP inh	Mdm2 MdmX PPI	CSC inhib	Beta apoptosis	SKKanGAS inh
CC(=O)Nc1ccc2nc(SCC(=O)Nc3ccc(N4CCOCC4)c(Cl)c3)sc2c1	25.0*	2.1	-9.4	-2.2	-6.4	11.1
CCOC(=O)/C(C#N)=C1/C=CN(c2ccccc2)C=N1	14.0*	3.4	6.6	-6.3	3.5	1.1
CCOC(=O)C1CCN(S(=O)(=O)c2cccc3nonc23)CC1	1.0	-1.8	-1.2	-1.2	5.8	0.0
Cc1cc(C(=O)C(C)OC(=O)c2ccc(NC(=O)CC#N)cc2)c(C)n1-c1ccc(OC(F)F)cc1 (stereo not drawn)	3.9	1.7	27.2	48.7	87.5*	x
Nc1n[nH]c(C2CC2)c1N=Nc1ccc(Cl)c(Cl)c1	33.0*	2.5	12.5	41.2	-11.1	82.4*
COc1ccc(OC)c(CN2CCN(C(=O)[C@@H](NC(=O)c3cccc(C)c3)C(C)C)CC2)c1	0.4	-2.9	27.8	x	1.2	x
O=C(Cc1ccccc1)NNc1ccc2ccccc2c1	-0.7	-0.3	27.6	87.6*	2.9	19.6
CCOc1cccc(CN2CCCC(C(=O)Nc3cccc(-n4cccn4)c3)C2)c1 (stereo not drawn)	-0.3	1.2	24.6	6.7	-1.0	-5.7
N#CC(=C1C=CC(=NO)C(Cl)=C1)c1ccccc1	x	2.5	x	x	x	x
O=C(/C=C/c1ccc2c(c1)OCO2)NCCSCc1cccc(Cl)c1	26.1*	-17.4	15.5	102.2*	-0.5	-6.0
CC1CCCC(NC(=O)/C=C/c2c(F)cccc2Cl)C1C (stereo not drawn)	0.2	1.7	-10.1	-3.2	7.4	1.6
Cc1nc(N)sc1-c1csc(N(C)c2ccc(O)cc2)n1	-8.3	-3.1	-33.0	6.6	3.8	64.3*
Cc1ccc(C(C)C)c(OCc2ccc(C(=O)N/N=C/c3ccc(C(=O)O)cc3)cc2)c1	0.6	32.6	38.6	16.7	-18.1	41.6
CCOC(=O)c1ccc(-c2ccc3c(=O)c4ccccc4n(C)c3c2)cc1F	-2.1	2.4	20.5	-1.1	4.6	64.7*
O=c1cc(-c2ccsc2)oc2ccc(-c3ccc4cc[nH]c4c3)cc12	14.9*	3.3	-46.5	19.8	7.2	x
COc1ccccc1C(=O)NC(CCSC)C(=O)OCC(=O)N1CCN(S(=O)(=O)c2ccc(C)cc2)CC1 (stereo not drawn)	0.5	0.0	x	x	x	x
COc1cc(OC)cc(-c2c(-c3cccs3)c3cc(-c4ccc5[nH]ccc5c4)ccc3n2C)c1	4.5	-0.7	42.4	3.8	0.1	x
Cc1ccc(NC(=O)CCS(=O)(=O)c2ccccc2)cc1S(=O)(=O)N1CCCCCC1	-0.9	0.4	7.3	x	x	x
O=c1[nH]c(-c2ccc(O)cc2)nc2scc(-c3cccs3)c12	18.8*	10.7	-55.5	46.4	-3.8	37.7
O=[N+]([O-])c1ccc(N/N=C/c2cccnc2)cc1	11.9*	-0.7	-41.6	21.0	7.5	1.6
COc1ccc(-c2c(C#N)c(N)nc3sc(C(=O)c4ccccc4)c(N)c23)cc1	0.5	1.2	x	31.4	-1.4	52.9*
CCc1cccc(CC)c1NC(=O)NC1CCCCC1	12.7*	-1.1	-5.1	-13.4	4.1	-1.5
Cc1ccc(C(=O)Nc2ccc(S(=O)(=O)N3CCOCC3)cc2)cc1C	21.9*	0.2	21.7	-3.9	x	5.2
N=C(N)c1ccc(OCCCCCOc2ccc(C(=N)N)cc2)cc1	-0.8	2.4	28.4	-12.8	21.9	108.0*
CC(C)CN(C(=O)CCC(=O)OC(C)C(=O)Nc1cccc(C#N)c1)c1c(N)n(CC(C)C)c(=O)[nH]c1=O (stereo not drawn)	-0.6	0.8	-0.2	-3.6	-1.2	-0.8
Cc1ccc(C(=O)NCCc2c[nH]c3ccccc23)s1	27.1*	0.5	-154.3	5.4	-8.8	6.6
Cc1ccc(S(=O)(=O)C2(C(=O)NC3CCCCC3)CC2)cc1	25.7*	-0.4	-17.0	1.2	-3.5	4.7
FC(F)(F)c1cccc(NC(=S)N2CCN(c3cccc(C(F)(F)F)c3)CC2)c1	4.8	22.3	21.9	-4.0	-18.1	-1.3
COc1cc2cc(C(=O)N3CCOCC3)cc(-c3ccc(C)cc3)c2cc1OC	-4.0	1.2	18.7	-2.1	101.4*	-1.9
